Data taken from PubChem BioAssay AID1159580 (chemical genetic matrix, 2015).
Out of some 5,500 compounds screened, about 2,000 (36%) were called active. Inconclusive results (about 18%) are left out. No stated cut-off is given here; in the data, active means normalized growth mostly below about 0.91 (no sharp cut-off); inconclusive means no clear call, values can overlap the other calls; inactive means mostly above about 0.92. The list shows a part of the results.

Assay: chemical genetic growth profiling, strain panel (AID 1159580);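 further: tested at 20 µM; growth read once vehicle control cultures reached saturation at 30 °C; 1 = growth at the plate median or of vehicle wells; lower values mean less growth of the strain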
Settings: growth OD

Measured: normalized growth

C1CCN(CCC2CCCCN2)CC1 (stereo not drawn)
inactive: S. cerevisiae deletion strains, locus YAL013W, strain DEP1, hits give low values 0.999 | S. cerevisiae deletion strains, locus YBR229C, strain ROT2, hits give low values 1.01 | S. cerevisiae deletion strains, locus YDL101C, strain DUN1, hits give low values 0.995 | S. cerevisiae deletion strains, locus YDL134C, strain PPH21, hits give low values 1 | S. cerevisiae deletion strains, locus YDR150W, strain NUM1, hits give low values 0.936 | S. cerevisiae deletion strains, locus YEL061C, strain CIN8, hits give low values 1.02 | S. cerevisiae deletion strains, locus YGR078C, strain PAC10, hits give low values 1 | S. cerevisiae deletion strains, locus YHR030C, strain SLT2, hits give low values 1.08 | S. cerevisiae deletion strains, locus YHR087W, strain rtc3, hits give low values 1 | S. cerevisiae deletion strains, locus YJR043C, strain POL32, hits give low values 1 | S. cerevisiae deletion strains, locus YJR075W, strain HOC1, hits give low values 0.998 | S. cerevisiae deletion strains, locus YKL190W, strain CNB1, hits give low values 0.998 | S. cerevisiae deletion strains, locus YLR039C, strain RIC1, hits give low values 1.01 | S. cerevisiae deletion strains, locus YLR058C, strain SHM2 (second series), hits give low values 1.01 | S. cerevisiae deletion strains, locus YLR085C, strain ARP6, hits give low values 1.01 | S. cerevisiae deletion strains, locus YLR262C, strain YPT6, hits give low values 1 | S. cerevisiae deletion strains, locus YML094W, strain GIM5, hits give low values 1.01 | S. cerevisiae deletion strains, locus YMR219W, strain ESC1, hits give low values 1 | S. cerevisiae deletion strains, locus YMR263W, strain SAP30, hits give low values 1.01 | S. cerevisiae deletion strains, locus YNL153C, strain GIM3, hits give low values 1 | S. cerevisiae deletion strains, locus YNL298W, strain CLA4 (second series), hits give low values 0.981 | S. cerevisiae deletion strains, locus YNL322C, strain KRE1, hits give low values 0.995 | S. cerevisiae deletion strains, locus YNR030W, strain Alg12, hits give low values 0.996 | S. cerevisiae deletion strains, locus YOL006C, strain TOP1, hits give low values 0.964 | S. cerevisiae deletion strains, locus YPL055C, strain LGE1, hits give low values 0.967 | S. cerevisiae deletion strains, locus YPL241C, strain CIN2, hits give low values 0.993 | S. cerevisiae deletion strains, locus YPR135W, strain CTF4, hits give low values 1.08 | S. cerevisiae strains, strain wild type, hits give low values 0.996
